The source made the active and inactive calls.
Details: Ebola virus entry assay, ratio channel readout

SMILES | outcome
CS(=O)(=O)OCCCCOS(C)(=O)=O | inactive
Cc1oncc1C(=O)Nc1ccc(C(F)(F)F)cc1 | inactive
CCCCNC(=O)NS(=O)(=O)c1ccc(C)cc1 | inactive
COc1ccccc1OCC(O)CN1CCN(CC(=O)Nc2c(C)cccc2C)CC1 (centres undefined) | inactive
Cn1cnc([N+](=O)[O-])c1Sc1ncnc2nc[nH]c12 | inactive
O=C(O)CCNC(=O)c1ccc(N=Nc2ccc(O)c(C(=O)O)c2)cc1 | inactive
Cc1[nH]c(=O)c(C#N)cc1-c1ccncc1 | inactive
Nc1nnc(-c2cccc(Cl)c2Cl)c(N)n1 | inactive
CCCCN1C[C@H](O)[C@@H](O)[C@H](O)[C@H]1CO | inactive
O=P(O)(O)C(O)(Cc1cccnc1)P(=O)(O)O | inactive
CO[C@@]12[C@H](COC(N)=O)C3=C(C(=O)C(C)=C(N)C3=O)N1C[C@@H]1N[C@@H]12 | inactive
CN/C(=C\[N+](=O)[O-])NCCSCc1ccc(CN(C)C)o1 | inactive
CCN(CC)CCNC(=O)c1cc(Cl)c(N)cc1OC | inactive
CCC1C(=O)OCC1Cc1cncn1C (centres undefined) | inactive
Cn1c(=O)c2c(ncn2CC(O)CO)n(C)c1=O (centres undefined) | inactive
Oc1cn2c(n1)Nc1ccc(Cl)c(Cl)c1C2 | inactive
CCCCNc1ccc(C(=O)OCCOCCOCCOCCOCCOCCOCCOCCOCCOC)cc1 | inactive
O=C(c1ccccc1)c1ccc2n1CCC2C(=O)O (centres undefined) | inactive
Cc1cccc(Nc2ccccc2C(=O)O)c1C | inactive

SMILES | outcome
O=C(OC1C[C@H]2CC[C@@H](C1)[N+]21CCCC1)C(O)(c1ccccc1)c1ccccc1 (some centres undefined) | inactive
Cc1onc(-c2c(Cl)cccc2Cl)c1C(=O)N[C@@H]1C(=O)N2[C@@H]1SC(C)(C)[C@@H]2C(=O)O | inactive
O[C@@H]1CO[C@H]2[C@@H]1OC[C@@H]2O | inactive
CCOc1ccccc1OCCN[C@H](C)Cc1ccc(OC)c(S(N)(=O)=O)c1 | inactive
CNCCc1ccccn1 | inactive
CC[N+](C)(C)c1cccc(O)c1 | inactive
CC(=O)N[C@@H](CS)C(=O)O | inactive
COc1cc(C(=O)NCc2ccc(OCCN(C)C)cc2)cc(OC)c1OC | inactive
CC(C)(C)NC(=O)[C@@H]1CN(Cc2cccnc2)CCN1C[C@@H](O)C[C@@H](Cc1ccccc1)C(=O)N[C@H]1c2ccccc2C[C@H]1O | inactive
COc1ccc2nc(S(=O)Cc3ncc(C)c(OC)c3C)[nH]c2c1 (centres undefined) | inactive
O=C(CCCCCCC(=O)Nc1ccccc1)NO | inactive
NS(=O)(=O)c1cc2c(cc1C(F)(F)F)NCNS2(=O)=O | inactive
CCCC(=O)Nc1ccc(OCC(O)CNC(C)C)c(C(C)=O)c1 (centres undefined) | inactive
CCC1(c2ccccc2)C(=O)NCNC1=O | inactive
CCCc1cc(=O)[nH]c(=S)[nH]1 | inactive
NCCC(O)(P(=O)(O)O)P(=O)(O)O | inactive
C[C@@H]1C[C@H]2[C@@H]3CCC4=CC(=O)C=C[C@]4(C)[C@@]3(F)[C@@H](O)C[C@]2(C)[C@@]1(O)C(=O)CO | inactive
N[C@@H](C(=O)N[C@@H]1C(=O)N2C(C(=O)O)=C(Cl)CS[C@H]12)c1ccccc1 | inactive

Details: Ebola virus entry assay, blue channel fluorescence

SMILES | outcome
CS(=O)(=O)OCCCCOS(C)(=O)=O | inactive
Cc1oncc1C(=O)Nc1ccc(C(F)(F)F)cc1 | inactive
CCCCNC(=O)NS(=O)(=O)c1ccc(C)cc1 | inactive
COc1ccccc1OCC(O)CN1CCN(CC(=O)Nc2c(C)cccc2C)CC1 (centres undefined) | inactive
Cn1cnc([N+](=O)[O-])c1Sc1ncnc2nc[nH]c12 | inactive
O=C(O)CCNC(=O)c1ccc(N=Nc2ccc(O)c(C(=O)O)c2)cc1 | inactive
Cc1[nH]c(=O)c(C#N)cc1-c1ccncc1 | inactive
Nc1nnc(-c2cccc(Cl)c2Cl)c(N)n1 | inactive
CCCCN1C[C@H](O)[C@@H](O)[C@H](O)[C@H]1CO | inactive
O=P(O)(O)C(O)(Cc1cccnc1)P(=O)(O)O | inactive
CO[C@@]12[C@H](COC(N)=O)C3=C(C(=O)C(C)=C(N)C3=O)N1C[C@@H]1N[C@@H]12 | inactive
CN/C(=C\[N+](=O)[O-])NCCSCc1ccc(CN(C)C)o1 | inactive
CCN(CC)CCNC(=O)c1cc(Cl)c(N)cc1OC | inactive
CCC1C(=O)OCC1Cc1cncn1C (centres undefined) | inactive
Cn1c(=O)c2c(ncn2CC(O)CO)n(C)c1=O (centres undefined) | inactive
Oc1cn2c(n1)Nc1ccc(Cl)c(Cl)c1C2 | inactive
CCCCNc1ccc(C(=O)OCCOCCOCCOCCOCCOCCOCCOCCOCCOC)cc1 | inactive
O=C(c1ccccc1)c1ccc2n1CCC2C(=O)O (centres undefined) | inactive
Cc1cccc(Nc2ccccc2C(=O)O)c1C | inactive

SMILES | outcome
O=C(OC1C[C@H]2CC[C@@H](C1)[N+]21CCCC1)C(O)(c1ccccc1)c1ccccc1 (some centres undefined) | inactive
Cc1onc(-c2c(Cl)cccc2Cl)c1C(=O)N[C@@H]1C(=O)N2[C@@H]1SC(C)(C)[C@@H]2C(=O)O | inactive
O[C@@H]1CO[C@H]2[C@@H]1OC[C@@H]2O | inactive
CCOc1ccccc1OCCN[C@H](C)Cc1ccc(OC)c(S(N)(=O)=O)c1 | inactive
CNCCc1ccccn1 | inactive
CC[N+](C)(C)c1cccc(O)c1 | inactive
CC(=O)N[C@@H](CS)C(=O)O | inactive
COc1cc(C(=O)NCc2ccc(OCCN(C)C)cc2)cc(OC)c1OC | inactive
CC(C)(C)NC(=O)[C@@H]1CN(Cc2cccnc2)CCN1C[C@@H](O)C[C@@H](Cc1ccccc1)C(=O)N[C@H]1c2ccccc2C[C@H]1O | inactive
COc1ccc2nc(S(=O)Cc3ncc(C)c(OC)c3C)[nH]c2c1 (centres undefined) | inactive
O=C(CCCCCCC(=O)Nc1ccccc1)NO | inactive
NS(=O)(=O)c1cc2c(cc1C(F)(F)F)NCNS2(=O)=O | inactive
CCCC(=O)Nc1ccc(OCC(O)CNC(C)C)c(C(C)=O)c1 (centres undefined) | inactive
CCC1(c2ccccc2)C(=O)NCNC1=O | inactive
CCCc1cc(=O)[nH]c(=S)[nH]1 | inactive
NCCC(O)(P(=O)(O)O)P(=O)(O)O | inactive
C[C@@H]1C[C@H]2[C@@H]3CCC4=CC(=O)C=C[C@]4(C)[C@@]3(F)[C@@H](O)C[C@]2(C)[C@@]1(O)C(=O)CO | inactive
N[C@@H](C(=O)N[C@@H]1C(=O)N2C(C(=O)O)=C(Cl)CS[C@H]12)c1ccccc1 | inactive

From PubChem BioAssay (NCATS)
